Our source for the luminescence values is PubChem BioAssay AID686977 (Southern Research Specialized Biocontainment Screening …, 2013).

Molecules are shown by their SMILES. The campaign covered roughly 9,400 compounds. Fewer than 10 were called active. About 5% were inconclusive and are not listed. Not all results are given here. Entries with a potency or affinity are not part of this list. A number with no mark means an inactive call. No rule for the calls is given here.

The experiment is described as follows: Vibrio cholerae quorum sensing activators, luminescence (AID 686977). The following applies: V. cholerae quorum sensing reporter, 6 h, stronger effect = higher value; dose 50, dose unit µM unless noted.
On to `CCN(CC)c1ncnc2sc(C(=O)N3CCN(c4ccc(OC)cc4)CC3)c(C)c12`, for which the luminescence is 160.

With `c1cc2c3c(cccc3c1)NC1(CCCCC1)N2`, the luminescence is 40.

As to `O=C(Nc1ccc(Cc2ccncc2)cc1)c1ccc(Cl)c([N+](=O)[O-])c1`, the luminescence was 0.

Consider `COc1cccc(S(=O)(=O)NCc2ccc(C(=O)NCC3CCCO3)cc2)c1` (stereo unspecified), for which the luminescence was 40.

`O=C(Nc1ccc2c(c1)OCCO2)c1ccc(CN2CCOCC2)cc1`: the luminescence was 0.

`COCCOC(=O)C1=C(C)NC2=C(C(=O)CC(c3cccs3)C2)C1c1ccsc1` (stereo unspecified): the luminescence was 40.

In the case of `CCN1CCN(c2nc3c(c(=O)[nH]c(=O)n3C)n2CCSc2nc3ccccc3s2)CC1`, the luminescence was 0.

`CCc1ccc(C2CC(c3ccc(F)cc3)Nc3nc(N)nn32)cc1` (stereo unspecified): the luminescence is 40.

Take `COc1ccccc1C(=O)N1CCNC(=O)C1CC(=O)Nc1cccc(C)c1` (stereo unspecified): the luminescence is 0.

`O=C(O)c1[nH]c2ccccc2c1CC(=O)N1CCOCC1`: the luminescence was 0.

Regarding `Cc1cc(C(=O)Nc2c(C)nn(Cc3ccc(F)cc3)c2C)on1`, the luminescence is 0.

As for `COC(=O)c1ccc(NC(=O)CN(Cc2ccc(Cl)cc2)S(C)(=O)=O)cc1`, the luminescence is 0.

`CC(C)SCCCOc1ccc(C(C)(C)C)cc1`: the luminescence is 0.

For the compound `CCOC(=O)C1CCCN(c2c(NCCCN(C)c3ccccc3)c(=O)c2=O)C1` (stereo unspecified), the luminescence is 0.

Consider `COC(=O)c1ccc(NC(=O)CSc2nnc(COc3ccc4c(c3)CCCC4)o2)cc1`, for which the luminescence is 40.

Consider `CCC(=O)NCCCOc1ccccc1`, for which the luminescence was 0.

For `O=C(Nc1ccc2c(c1)CCC2)c1cc(S(=O)(=O)N2CCN(c3ccccc3)CC2)ccc1Cl`, the luminescence is 0.

With `CCOC(=O)c1sc2nc(C)cc(C)c2c1NC(=O)c1ccco1`, the luminescence was 0.

Regarding `CCOC(=O)N1CCC(NC(=O)C(Cc2ccccc2)NC(=O)C2CCCCC2)CC1` (stereo unspecified), the luminescence is 0.

As to `CCOc1cc(N2CCOCC2)c(OCC)cc1NC(=O)CN1CCc2ccccc2C1`, the luminescence is 0.

Regarding `CCn1ncc(C2=NOC(C(=O)NCc3ccc(OC)cc3)C2)c1C` (stereo unspecified), the luminescence was 0.

On to `COc1ccc(-n2c(Cn3c(=O)sc4ccccc43)nnc2SCC(=O)N2CCCCC2)cc1`, for which the luminescence was 0.

In the case of `COc1ccc(NC(=O)c2c(NC(=O)CNCc3ccco3)sc3c2CCC3)c(OC)c1`, the luminescence is 40.

In the case of `COC(=O)c1nc2cc(C)ccn2c1F`, the luminescence is 40.

Regarding `Cc1ccc(NS(=O)(=O)c2cc(C(N)=O)ccc2C)cc1`, the luminescence was 0.

Consider `Cc1ccc([N+](=O)[O-])cc1N=Cc1ccc(Br)s1`, for which the luminescence is 40.

For the compound `CC(=O)N(c1ccc(Br)cc1)C1C=CS(=O)(=O)C1` (stereo unspecified), the luminescence is 0.

In the case of `Cc1cc2ccccc2n1CCNC(=O)c1cccs1`, the luminescence is 0.

With `Cc1cc(C)nc(NC(=O)c2cnc3sccn3c2=O)n1`, the luminescence was 0.

In the case of `CCn1c(=O)cc(OCC(=O)NCCC(C)C)c2ccccc21`, the luminescence was 40.

For the compound `C=CCNC(=O)CN(c1cccc(Br)c1)S(C)(=O)=O`, the luminescence is 0.

Consider `CCOC(=O)c1c(-c2ccccc2)csc1NC(=O)c1ccc(S(=O)(=O)N2CC(C)OC(C)C2)cc1` (stereo unspecified), for which the luminescence is 40.

For the compound `COc1cc(C(=O)N(Cc2cccc(Cl)c2)C2CCS(=O)(=O)C2)cc(OC)c1OC` (stereo unspecified), the luminescence is 40.

For `Cc1ccc2oc(=O)c3cnn(CC(=O)NC4CCN(Cc5ccccc5)CC4)c3c2c1`, the luminescence was 0.

With `CC(C)C(=O)Nc1nc2cc3c(cc2s1)OCO3`, the luminescence is 0.

As for `COC(=O)c1[nH]c2cc(OC)ccc2c1NC(=O)CCN1CCN(c2ccccc2)CC1`, the luminescence was 40.

With `O=C(Nc1cccc(F)c1)c1cccnc1N1CCOCC1`, the luminescence was 80.

In the case of `COc1ccccc1N1CCN(C(=O)Oc2ccccc2)CC1`, the luminescence was 0.

With `COc1cc(S(=O)(=O)N2CCC(N3CCCCC3)CC2)ccc1-n1cnnn1`, the luminescence was 0.

As for `CC(Oc1ccc(-c2ccccc2)c(F)c1)c1ccn(S(=O)(=O)c2ccc(F)cc2)n1` (stereo unspecified), the luminescence is 120.

Take `COc1ccccc1NC(=O)C1=C(C)NC(=O)NC1c1ccc(C)cc1` (stereo unspecified): the luminescence was 80.

In the case of `O=C(O)CCCSCC(=O)Nc1ccccc1`, the luminescence is 0.

For `O=C(C[n+]1ccc(C(=O)N/N=C/c2ccc(OCc3ccccc3)cc2)cc1)c1ccccc1`, the luminescence was 0.

On to `CCOC(=O)C1=C(C)Nc2nnnn2C1c1ccc(OC)c(Br)c1` (stereo unspecified), for which the luminescence was 0.

In the case of `Cc1c(Cl)cccc1NC(=O)CN1C(=O)CSc2ncccc21`, the luminescence is 0.

With `O=c1cc(NC2CCCCC2)c2ccccc2o1`, the luminescence is 0.

In the case of `CCOc1ccc(CNC(=O)C(CC)n2nc(C)n3c(cc4occc43)c2=O)cc1OC` (stereo unspecified), the luminescence is 0.

As to `CNc1ccccc1-c1nc2ccccc2n(C)c1=O`, the luminescence is 0.

As to `O=C(Nc1ccc(Cl)cn1)C1CCCN1S(=O)(=O)c1ccc(Cl)cc1` (stereo unspecified), the luminescence was 0.

`CCC(Oc1ccccc1)C(=O)Nc1ccccc1OC` (stereo unspecified): the luminescence was 0.

With `CCOCCn1c(SCCc2ccccc2)nc2c1c(=O)[nH]c(=O)n2C`, the luminescence is 0.

Consider `Cc1nn(C2CCS(=O)(=O)C2)c(Cl)c1/C=C/C(=O)OCC(=O)Nc1ccccc1OC(F)F` (stereo unspecified), for which the luminescence was 0.

On to `COc1ccc(S(=O)(=O)Cc2ccc(C(=O)NCc3ccccn3)o2)cc1`, for which the luminescence was 0.

Regarding `CCOC(=O)N1CCN(C(=O)CSc2nc3c([nH]c4ccccc43)c(=O)n2C)CC1`, the luminescence is 40.

For the compound `C#CCN1C(=O)C2C(C(=O)NC)C3C=CC2(O3)C1C(=O)NCc1ccc(OC)cc1` (stereo unspecified), the luminescence is 40.

Turning to `CCCNC(=O)C(NS(=O)(=O)c1ccc2c(c1)c(=O)n(C)c(=O)n2C)c1ccccc1` (stereo unspecified), the luminescence was 40.

Consider `CN[C@H]1[C@@H](O)[C@H](O[C@H]2[C@@H](O)[C@@H](OC3OC(CN)=CCC3N)[C@H](N)C[C@@H]2N)OC[C@@]1(C)O` (stereo partly specified), for which the luminescence is 40 [dose 10, dose unit µg/mL].

For the compound `CCc1ccc(CCC(=O)Nc2ccc(C)c(C)c2)o1`, the luminescence was 0.

Turning to `CCc1cccc(OCCOCCN2CCCC2)c1`, the luminescence is 40.

Consider `CCOC(=O)c1ccccc1NC(=O)c1cc(S(=O)(=O)N2CCOCC2)ccc1F`, for which the luminescence was 0.

With `Cc1ccc(S(=O)(=O)CCc2nnc(NC(=O)C3CCCO3)s2)cc1` (stereo unspecified), the luminescence is 0.

For `COC(=O)c1cc(-c2ccc(Br)cc2)n[nH]1`, the luminescence is 0.

With `CN(C)S(=O)(=O)c1ccc(S(=O)(=O)N2CCN(CCC#N)CC2)cc1`, the luminescence is 40.

In the case of `COc1cc(C2Nc3ccc4ncccc4c3C3=C2C(=O)CC(C)(C)C3)cc(OC)c1O` (stereo unspecified), the luminescence is 0.

On to `CN(CC(=O)N1CCc2ccccc2C1)S(=O)(=O)c1ccc2c(c1)c(=O)n(C)c(=O)n2C`, for which the luminescence is 40.

Turning to `CCOc1ccc(CCNC(=O)Cn2c(=O)oc3ccccc32)cc1OCC`, the luminescence is 0.

`COC(=O)c1cc(=O)n(CCc2ccc(OC)c(OC)c2)c(=Nc2ccc(F)c(Cl)c2)s1`: the luminescence is 40.

Consider `CCc1nnc(NC(=O)CSc2nnc(-c3ccco3)n2C)s1`, for which the luminescence was 0.

For the compound `CN/C(=C/[N+](=O)[O-])NCCSCc1csc(CN(C)C)n1`, the luminescence was 0 [dose 10, dose unit µg/mL].

For `CCCCCCN1CC(O)=C(c2ccccc2)C1=N`, the luminescence is 0.

Regarding `CC1CCN(C(=O)CSc2nc3c(cnn3-c3ccc(Cl)cc3)c(=O)[nH]2)CC1`, the luminescence was 0.
